Measured values published in ChEMBL document CHEMBL2218924, “A broad activity screen in support of a chemogenomic map for kinase signalling research and drug discovery” (Biochem J, 2013).

These molecules were tested against T1, Mitogen-activated protein kinase 13 (Homo sapiens) (UniProt O15264). Conditions: at 1 µM.
T1 sequence (whole entry): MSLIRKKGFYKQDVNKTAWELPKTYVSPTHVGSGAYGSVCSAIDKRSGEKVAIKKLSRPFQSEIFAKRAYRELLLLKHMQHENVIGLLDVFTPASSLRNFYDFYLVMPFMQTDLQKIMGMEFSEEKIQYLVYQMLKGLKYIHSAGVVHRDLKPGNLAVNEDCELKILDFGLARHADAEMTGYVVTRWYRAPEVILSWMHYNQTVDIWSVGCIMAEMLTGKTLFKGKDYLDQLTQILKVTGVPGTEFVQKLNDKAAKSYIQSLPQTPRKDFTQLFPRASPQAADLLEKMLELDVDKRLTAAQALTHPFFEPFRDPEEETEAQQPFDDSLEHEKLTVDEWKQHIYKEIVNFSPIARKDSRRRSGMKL

**Q.** How did the residual activity turn out when `O=C(NC(NC(=S)Nc1ccc(F)c([N+](=O)[O-])c1)C(Cl)(Cl)Cl)C(c1ccccc1)c1ccccc1` (stereo not drawn) was run?
**A.** 95%

**Q.** With `O=C(O)/C=C/c1cc(Br)c(Br)c(Br)c1Br` as the molecule, how does the residual activity read?
**A.** 103%

**Q.** For `Cn1sc(=O)n(Cc2ccccc2)c1=O`, which residual activity is on record?
**A.** 100%

**Q.** For `COc1cc2ncnc(Nc3cccc(Cl)c3)c2cc1OC`, which residual activity is on record?
**A.** 118%

**Q.** How did the residual activity turn out when `CN([C@@H](Cc1ccc(OS(=O)(=O)c2cccc3cnccc23)cc1)C(=O)N1CCN(c2ccccc2)CC1)S(=O)(=O)c1cccc2cnccc12` was run?
**A.** 81%

**Q.** For `O=C1Cc2c([nH]c3ccc(Br)cc23)-c2ccccc2N1`, which residual activity is on record?
**A.** 98%

**Q.** With `O=c1cc(N2CCOCC2)oc2c(-c3ccccc3)cccc12` as the molecule, how does the residual activity read?
**A.** 101%

**Q.** Which residual activity does the source give for `CCCCc1c(-c2ccc(O)cc2)[nH]c2nccnc12` here?
**A.** 98%

**Q.** For `N#C/C(=C1/Nc2ccccc2S1)c1ccnc(NCCc2cccnc2)n1`, which residual activity is on record?
**A.** 78%

**Q.** How did the residual activity turn out when `NCCNc1ncc(C(N)=O)c(Nc2cccc(C(F)(F)F)c2)n1` was run?
**A.** 114%

**Q.** `O=C(Nc1nc2ccccc2n1CCN1CCOCC1)c1cccc([N+](=O)[O-])c1` was tested. Which residual activity did it give?
**A.** 109%

**Q.** With `N#C/C(=C\c1ccc(O)c(O)c1)C(=O)NCc1ccccc1` as the molecule, how does the residual activity read?
**A.** 125%

Each molecule was assayed against T1, Mitogen-activated protein kinase 13 (Homo sapiens). Conditions: at 10 µM.

**Q.** `O=C(NC(NC(=S)Nc1ccc(F)c([N+](=O)[O-])c1)C(Cl)(Cl)Cl)C(c1ccccc1)c1ccccc1` (stereo not drawn) was tested. Which residual activity did it give?
**A.** 104%

**Q.** With `O=C(O)/C=C/c1cc(Br)c(Br)c(Br)c1Br` as the molecule, how does the residual activity read?
**A.** 93%

**Q.** With `NC(=O)c1cccc(-c2cc(Nc3ccc(OC(F)(F)F)cc3)ncn2)c1` as the molecule, how does the residual activity read?
**A.** 96%

**Q.** `Cn1sc(=O)n(Cc2ccccc2)c1=O` was tested. Which residual activity did it give?
**A.** 98%

**Q.** `COc1cc2ncnc(Nc3cccc(Cl)c3)c2cc1OC` was tested. Which residual activity did it give?
**A.** 109%

**Q.** Which residual activity does the source give for `O=C1Cc2c([nH]c3ccc(Br)cc23)-c2ccccc2N1` here?
**A.** 68%

**Q.** Which residual activity does the source give for `O=c1cc(N2CCOCC2)oc2c(-c3ccccc3)cccc12` here?
**A.** 71%

**Q.** Which residual activity does the source give for `CCCCc1c(-c2ccc(O)cc2)[nH]c2nccnc12` here?
**A.** 88%

**Q.** For `N#C/C(=C1/Nc2ccccc2S1)c1ccnc(NCCc2cccnc2)n1`, which residual activity is on record?
**A.** 48%

**Q.** `NCCNc1ncc(C(N)=O)c(Nc2cccc(C(F)(F)F)c2)n1` was tested. Which residual activity did it give?
**A.** 101%

**Q.** With `O=C(Nc1nc2ccccc2n1CCN1CCOCC1)c1cccc([N+](=O)[O-])c1` as the molecule, how does the residual activity read?
**A.** 87%

What follows are molecules tested against T2, Serine/threonine-protein kinase Sgk1 (Homo sapiens) (UniProt O00141). Conditions: at 1 µM.
T2 sequence (whole entry): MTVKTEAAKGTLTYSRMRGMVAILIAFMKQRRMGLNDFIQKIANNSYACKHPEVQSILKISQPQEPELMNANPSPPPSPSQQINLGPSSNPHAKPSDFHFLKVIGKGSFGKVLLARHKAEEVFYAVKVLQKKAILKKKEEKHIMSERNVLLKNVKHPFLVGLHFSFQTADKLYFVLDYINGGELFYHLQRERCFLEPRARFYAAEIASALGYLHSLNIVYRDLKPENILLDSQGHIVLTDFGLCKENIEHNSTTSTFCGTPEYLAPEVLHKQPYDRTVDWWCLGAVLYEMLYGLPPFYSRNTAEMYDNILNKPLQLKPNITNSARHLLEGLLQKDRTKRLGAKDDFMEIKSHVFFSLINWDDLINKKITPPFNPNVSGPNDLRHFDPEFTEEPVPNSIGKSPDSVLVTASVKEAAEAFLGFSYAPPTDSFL

**Q.** For `NC(=O)c1ccc(-c2nc(-c3ccc4c(c3)OCCO4)c(-c3ccccn3)[nH]2)cc1`, which residual activity is on record?
**A.** 98%

**Q.** How did the residual activity turn out when `O=C(O)/C=C/c1cc(Br)c(Br)c(Br)c1Br` was run?
**A.** 100%

**Q.** With `COc1ccc(-c2cnc3c(-c4ccsc4)cnn3c2)cc1` as the molecule, how does the residual activity read?
**A.** 99%

**Q.** With `CC(C)N(CCC(=O)c1ccc2ccccc2c1)Cc1ccccc1` as the molecule, how does the residual activity read?
**A.** 78%

**Q.** With `Cn1sc(=O)n(Cc2ccccc2)c1=O` as the molecule, how does the residual activity read?
**A.** 91%

**Q.** Which residual activity does the source give for `COc1cc2ncnc(Nc3cccc(Cl)c3)c2cc1OC` here?
**A.** 89%

**Q.** For `Nc1ncnc2c1cnn2-c1ccccc1`, which residual activity is on record?
**A.** 90%

**Q.** For `CN([C@@H](Cc1ccc(OS(=O)(=O)c2cccc3cnccc23)cc1)C(=O)N1CCN(c2ccccc2)CC1)S(=O)(=O)c1cccc2cnccc12`, which residual activity is on record?
**A.** 123%

**Q.** With `CC(C)(C)c1nc2c3ccc(F)cc3c3c(=O)[nH]ccc3c2[nH]1` as the molecule, how does the residual activity read?
**A.** 63%

**Q.** `COc1ccc(Cl)cc1NC(=O)Nc1cc(C)nc2ccccc12` was tested. Which residual activity did it give?
**A.** 80%

**Q.** How did the residual activity turn out when `O=C(c1ccccc1)c1ccc(N2CCOCC2)cc1O` was run?
**A.** 79%

**Q.** For `O=C1Cc2c([nH]c3ccc(Br)cc23)-c2ccccc2N1`, which residual activity is on record?
**A.** 95%

**Q.** How did the residual activity turn out when `O=c1cc(N2CCOCC2)oc2c(-c3ccccc3)cccc12` was run?
**A.** 75%

**Q.** For `CCOc1nc(NC(=O)Cc2cc(OC)ccc2OC)cc(N)c1C#N`, which residual activity is on record?
**A.** 79%

**Q.** For `O=S(=O)(c1cccc2cnccc12)N1CCCNCC1`, which residual activity is on record?
**A.** 84%

**Q.** For `NCCNc1ncc(C(N)=O)c(Nc2cccc(C(F)(F)F)c2)n1`, which residual activity is on record?
**A.** 81%

**Q.** `N#C/C(=C\c1ccc(O)c(O)c1)C(=O)NCc1ccccc1` was tested. Which residual activity did it give?
**A.** 79%

The molecules below were run against T2, Serine/threonine-protein kinase Sgk1 (Homo sapiens). Conditions: at 10 µM.

**Q.** For `NC(=O)c1ccc(-c2nc(-c3ccc4c(c3)OCCO4)c(-c3ccccn3)[nH]2)cc1`, which residual activity is on record?
**A.** 90%

**Q.** With `O=C(Nc1ccc(Cl)cc1)c1ccccc1NCc1ccncc1` as the molecule, how does the residual activity read?
**A.** 128%

**Q.** Which residual activity does the source give for `O=c1c(-c2ccc(F)cc2)c(-c2ccncc2)[nH]n1-c1ccc(Cl)cc1` here?
**A.** 101%

**Q.** With `O=C(NC(NC(=S)Nc1ccc(F)c([N+](=O)[O-])c1)C(Cl)(Cl)Cl)C(c1ccccc1)c1ccccc1` (stereo not drawn) as the molecule, how does the residual activity read?
**A.** 83%

**Q.** `O=C(O)/C=C/c1cc(Br)c(Br)c(Br)c1Br` was tested. Which residual activity did it give?
**A.** 49%

**Q.** `COc1ccc(-c2cnc3c(-c4ccsc4)cnn3c2)cc1` was tested. Which residual activity did it give?
**A.** 94%

**Q.** `CC(C)N(CCC(=O)c1ccc2ccccc2c1)Cc1ccccc1` was tested. Which residual activity did it give?
**A.** 100%

**Q.** For `NC(=O)c1cccc(-c2cc(Nc3ccc(OC(F)(F)F)cc3)ncn2)c1`, which residual activity is on record?
**A.** 159%

**Q.** How did the residual activity turn out when `Cn1sc(=O)n(Cc2ccccc2)c1=O` was run?
**A.** 96%

**Q.** `COc1cc2ncnc(Nc3cccc(Cl)c3)c2cc1OC` was tested. Which residual activity did it give?
**A.** 113%

**Q.** Which residual activity does the source give for `Nc1ncnc2c1cnn2-c1ccccc1` here?
**A.** 98%

**Q.** With `CC(C)(C)c1nc2c3ccc(F)cc3c3c(=O)[nH]ccc3c2[nH]1` as the molecule, how does the residual activity read?
**A.** 68%

**Q.** Which residual activity does the source give for `COc1ccc(Cl)cc1NC(=O)Nc1cc(C)nc2ccccc12` here?
**A.** 73%

**Q.** Which residual activity does the source give for `O=C(c1ccccc1)c1ccc(N2CCOCC2)cc1O` here?
**A.** 95%

**Q.** For `O=C1Cc2c([nH]c3ccc(Br)cc23)-c2ccccc2N1`, which residual activity is on record?
**A.** 81%

**Q.** `CCOc1nc(NC(=O)Cc2cc(OC)ccc2OC)cc(N)c1C#N` was tested. Which residual activity did it give?
**A.** 100%

**Q.** Which residual activity does the source give for `NCCNc1ncc(C(N)=O)c(Nc2cccc(C(F)(F)F)c2)n1` here?
**A.** 129%

**Q.** For `N#C/C(=C\c1ccc(O)c(O)c1)C(=O)NCc1ccccc1`, which residual activity is on record?
**A.** 32%
